Measurements from PubChem BioAssay AID1626 (SRMLSC, 2009).
The campaign covered roughly 220,000 compounds. About 2,000 (0.91%) were called active. Not shown: some 2% with an inconclusive outcome. No stated cut-off is given here; in the data, inconclusive means inhibition above about 80% without an active follow-up result; inactive means below that; test concentration not stated here. Not all results are given here. Entries with a potency or affinity are not part of this list.

experiment: M. tuberculosis H37Rv growth inhibitors, H37Rv strain (AID 1626); conditions: hits give high values, concentration not given here;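 further: bacteria incubated seven days before Alamar blue readout; 0% = bacteria only wells and 100% = bacteria with antibiotic wells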

SMILES	inhibition
O=C(/C=C/c1ccccc1[N+](=O)[O-])N1CCN(c2ccccc2F)CC1	4.82% (inactive)
O=C(O)c1ccc(S(=O)(=O)N2CCC(c3nc(-c4ccccc4Cl)no3)CC2)cc1	-8.76% (inactive)
O=C(COC(=O)/C=C/c1ccc(Br)o1)Nc1ccccc1F	8.52% (inactive)
Cc1ccc(C2=NC(=O)/C(=C/c3cc(O)c(O)c(Br)c3)S2)cc1	-2.49% (inactive)
Cn1ncc2c(NCc3cccc(C(F)(F)F)c3)c(C(=O)O)cnc21	-1.6% (inactive)
CCN(CC)C1CCN(C(=O)CCc2nnc(CCCCc3ccccc3)o2)C1 (configuration not stated)	-6.99% (inactive)
Cc1csc2c(N3CCN(C(=O)c4ccc(C(C)(C)C)cc4)CC3)ncnc12	5.47% (inactive)
CCCC(=O)Nc1cc(-c2nn(C)c(=O)c3ccccc23)ccc1N1CCOCC1	-6.76% (inactive)
CCCn1c(N)c(C(=O)CN2CCc3ccccc3C2)c(=O)n(C)c1=O	0.315% (inactive)
CC(=O)Nc1ccc(OCC(O)Cn2c(C)nc3ccccc32)cc1 (configuration not stated)	5.23% (inactive)
O=C(OC1CCCCC1=O)c1cc(Cl)ccc1[N+](=O)[O-] (configuration not stated)	-3.33% (inactive)
Cc1ccc(NC2(c3nnnn3-c3c(C)cccc3C)CCCCC2)cc1	16.4% (inactive)
CCOC(=O)c1csc(COc2ccc(OC)cc2)n1	-4.8% (inactive)
CC(=O)c1csc(COc2ccccc2)n1	-10.3% (inactive)
Cc1cccc2nc(CSc3nnc(N)s3)cn12	0.64% (inactive)
Cc1ccc(C(=O)N/C(=C/c2ccc(-c3ccc(Br)cc3)o2)C(=O)NC2CCS(=O)(=O)C2)cc1 (configuration not stated)	2.02% (inactive)
CCNc1ccc(C(=O)OCC)cc1NC(=O)c1cc(S(=O)(=O)N2CCOCC2)ccc1C	0.89% (inactive)
O=C(CN1CC(=O)Oc2ccccc21)NCc1ccco1	0.53% (inactive)
CCc1cc(-c2n[nH]c(C)c2-c2nc(C)cs2)c(O)cc1OC	4.46% (inactive)
Cc1nn(Cc2ccccc2)c(Cl)c1C(=O)NC1CCCc2ccccc21 (configuration not stated)	12.6% (inactive)
CCCNC(=O)C1CC(=O)N(c2ccc(OCC(=O)Nc3cc(C)cc(C)c3)cc2)C1 (configuration not stated)	-2.31% (inactive)
O=[N+]([O-])/C=C/c1c(OCc2ccccc2)ccc2ccccc12	42% (inactive)
CCOC(=O)COc1ccccc1/C=C\[N+](=O)[O-]	11.3% (inactive)

SMILES	inhibition
O=C(CSc1nnc(Cc2cc(=O)[nH]c(=O)[nH]2)n1-c1ccc(Cl)cc1)NC1CCCC1	-1.17% (inactive)
COc1cccc(C2=CC(c3ccc(OC)c(OC)c3OC)n3nnnc3N2)c1 (configuration not stated)	-9.14% (inactive)
COc1ccc(OC)c(C2C=C(c3ccc(C)c(C)c3)Nc3nnnn32)c1 (configuration not stated)	6.69% (inactive)
COc1ccc(C(=O)N(C)C2CCN(C)CC2)cc1S(=O)(=O)Nc1cc(Cl)ccc1Cl	-15.1% (inactive)
Cc1nc(=S)c2c([nH]1)-c1ccccc1CC21CCCCC1	6.17% (inactive)
Cc1ccc(C(=O)N/N=C/c2nc3ccccc3n2C)cc1	62.7% (inactive)
Cn1c(/C=N/O)nc2ccccc21	-6.75% (inactive)
Cc1ccc2cc(/C=N/NC(=O)c3ccccc3[N+](=O)[O-])c(Cl)nc2c1	-0.86% (inactive)
Cc1nn(CC(=O)Nc2ccccn2)c(C)c1[N+](=O)[O-]	-1.31% (inactive)
CCOc1cc(/C=C2/SC(=Nc3ccccc3)N(Cc3cccnc3)C2=O)ccc1OCC#N	-1.44% (inactive)
COc1ccc(C(=O)NCc2cccnc2)cc1OC	-4.7% (inactive)
COc1cccc(C(=O)NCc2cccnc2)c1	-9.43% (inactive)
CN1C(=O)/C(=C/c2ccccc2Cl)Sc2ccc(C(=O)NCc3cccnc3)cc21	34.2% (inactive)
Cc1ccc(NC(=O)COc2ccc(/C=C3/SC(=Nc4ccccc4)N(Cc4cccnc4)C3=O)cc2)cc1	2.56% (inactive)
CCOc1ccc(/C=C2/Sc3ccc(C(=O)N4CCN(C(=O)c5ccco5)CC4)cc3N(C)C2=O)cc1OC	-1.76% (inactive)
COc1ccc(N(C(=O)Nc2ccc(Cl)cc2)C2=NCCC2)cc1	-4.11% (inactive)
CCCN(CCC)CCCNC(=S)Nc1ccc2nc(N3CCN(C)CC3)cc(C)c2c1	-1.09% (inactive)
CCN(CC)C(NC(=O)Cc1ccccc1)C(Cl)(Cl)Cl (configuration not stated)	-7.35% (inactive)
O=c1[nH]c(-c2ccccc2)nc2sc(-c3ccccc3)cc12	0.66% (inactive)
O=c1[nH]c(-c2ccncc2)nc2ccccc12	-5.72% (inactive)
O=c1[nH]c(-c2cccnc2)nc2sc(-c3ccccc3)cc12	6.5% (inactive)
Cc1sc2nc(-c3ccncc3)[nH]c(=O)c2c1-c1ccccc1	-3.4% (inactive)
c1ccc(-c2nc3cc4ccccc4cc3[nH]2)nc1	-3.91% (inactive)

SMILES	inhibition
O=c1[nH]c(-c2ccccn2)cc2ccccc12	-4.45% (inactive)
Cc1sc2nc(-c3ccccc3)[nH]c(=O)c2c1-c1ccccc1	-4.26% (inactive)
c1ccc(-c2nc3ccccc3[nH]2)nc1	-3.79% (inactive)
O=[N+]([O-])c1cc(C(F)(F)F)ccc1NCCCN1CCOCC1	7.61% (inactive)
COc1cc(C(=O)Nc2cc(C)cc(C)c2)c(-n2cnnn2)cc1OC	5.79% (inactive)
CCC(C)OC(=O)C1=C(C)O[C@]23OC(N)=C(C#N)[C@]12C(=O)c1ccccc13 (some centres not stated)	3.72% (inactive)
Clc1ccc(-c2ccn[nH]2)cc1	58.5% (inactive)
COC(=O)c1ccc(NS(=O)(=O)c2ccc3c(c2)oc(=O)n3C)cc1	-7.58% (inactive)
CCOC(=O)C1CCN(c2nc(C)cc(C)c2C#N)CC1	2.49% (inactive)
Cn1c(SC2=CS(=O)(=O)c3ccccc32)nc2ccccc21	54.9% (inactive)
Cc1cc(C)nc(SC2=CS(=O)(=O)c3ccccc32)n1	3.84% (inactive)
CCOC(=O)c1sc(NC(=O)CSc2nncn2C)nc1C	4.68% (inactive)
O=C(c1ccc(N2C(=O)C3C4c5ccccc5C(c5ccccc54)C3C2=O)cc1)N1CCOCC1 (configuration not stated)	-4.29% (inactive)
COC(=O)c1sc(OC)cc1OCc1ccc(C)cc1	-1.7% (inactive)
COc1ccccc1NC(=O)c1ccc([N+](=O)[O-])cc1[N+](=O)[O-]	3.09% (inactive)
CCC(NC(=O)c1ccc([N+](=O)[O-])cc1[N+](=O)[O-])c1ccccc1 (configuration not stated)	-5.13% (inactive)
N#C/C(=C\c1ccc([N+](=O)[O-])cc1)C(=O)NCCCn1ccnc1	3.27% (inactive)
CCCSc1ccc(-c2nn(-c3ccccc3)cc2/C=C(/C#N)C(=O)NCCCOC)cc1	-7.18% (inactive)
O=C(NCCCn1ccnc1)c1cn(-c2ccccc2)nc1-c1ccc(F)cc1	4.17% (inactive)
CCSc1ccc(-c2nn(-c3ccccc3)cc2/C=C(/C#N)C(=O)NCCCOC)cc1	-5.12% (inactive)
CSCCC(NS(=O)(=O)c1ccc(Cl)cc1)C(=O)OCC(=O)c1c(C)[nH]c2ccccc12 (configuration not stated)	-2.72% (inactive)
C/C=C(\C)C(=O)N1CC2(CC(c3cccc(NC(=O)CC(c4ccccc4)c4ccccc4)c3)=NO2)C[C@H]1C(N)=O (some centres not stated)	4.13% (inactive)
COc1ccccc1C(=O)C1CCCN(C(=O)CCC(=O)c2ccccc2)C1 (configuration not stated)	4.79% (inactive)

SMILES	inhibition
O=C(CNc1cccc2ccccc12)N/N=C/C=C/c1ccco1	-2.95% (inactive)
CCOC(=O)c1c(C)n(-c2ccc(C)cc2)c2ccc(OCC(O)CN3CCN(C)CC3)cc12 (configuration not stated)	-2.8% (inactive)
CCOC(=O)c1c(C)n(-c2ccc(C)cc2)c2ccc(OCC(O)CNCC3CCCO3)cc12 (configuration not stated)	0.55% (inactive)
Cc1cccc(N(C(=O)C(F)(F)F)C(C(=O)NC2CCCCC2)c2cccs2)c1 (configuration not stated)	-0.05% (inactive)
Cc1cccc(NC(=O)/C=C/c2cccs2)n1	-10.1% (inactive)
Cc1ccc(-c2csc(NC(=O)/C=C/c3cccs3)n2)cc1C	51.8% (inactive)
O=C(/C=C/c1cccs1)Nc1nccs1	-4.27% (inactive)
O=C(/C=C/c1cccs1)Nc1nc(-c2ccccc2)cs1	-0.14% (inactive)
Cn1nc(C(=O)Nc2sccc2C(N)=O)ccc1=O	-1.96% (inactive)
COc1ccc2oc(=O)c(C(=O)N3CCN(c4ccccc4C)CC3)cc2c1	-3.36% (inactive)
O=C(N/N=C/c1sc(N2CCOCC2)nc1-c1ccccc1)c1ccccc1F	-7.96% (inactive)
N#C/C(=C\c1sc(N2CCOCC2)nc1-c1ccccc1)C(=O)Nc1cccc2ccccc12	49.2% (inactive)
COC(=O)c1ccc(-n2nnnc2SCc2nn[nH]n2)cc1	-5.62% (inactive)
Cn1c(N)c(C(=O)CSc2ncn[nH]2)c(=O)n(C)c1=O	-13.1% (inactive)
Cc1nn2c(NCCN(C)C)c3c(nc2c1-c1ccccc1)CCC3	-3.03% (inactive)
Cc1nn2c(Nc3ccccc3)c3c(nc2c1-c1ccccc1)CCC3	7.77% (inactive)
COc1ccc(Nc2c3c(nc4c(-c5ccccc5)c(C)nn24)CCC3)cc1	13.4% (inactive)
Cc1nn2c(NCCCN(C)C)c3c(nc2c1-c1ccccc1)CCCC3	10.8% (inactive)
COc1ccc(C(C)=O)cc1CSc1nnc(-c2ccncc2)n1C	-2.28% (inactive)
Cn1c(-c2csc(-c3cccc(C(F)(F)F)c3)n2)n[nH]c1=S	3.67% (inactive)
Cc1ccc(C(=O)NCCSC2CCCCC2)cc1S(=O)(=O)Nc1ccccc1	-1.4% (inactive)
O=C(NCc1cccnc1)C(C(=O)c1ccc(F)cc1)n1ccccc1=O (configuration not stated)	-8.48% (inactive)
CCC(=O)NCCc1nc2ccccc2n1CC(=O)c1ccccc1	-2.01% (inactive)
